Assay results reported in PubChem BioAssay AID1159580 (chemical genetic matrix, 2015).
“And” between values parts separate entries of the source, which are not always exact repeats. Equal entries are not always repeated. Among all 5,500 compounds or so, about 2,000 (36%) were called active. About 18% were inconclusive and are not listed. Rule as the data show it: active = normalized growth mostly below about 0.91 (no sharp cut-off); inconclusive = no clear call, values can overlap the other calls; inactive = mostly above about 0.92. Some of the results follow.

Assay: chemical genetic growth profiling, strain panel (AID 1159580);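 also: tested at 20 µM; growth read once vehicle control cultures reached saturation at 30 °C; 1 = growth at the plate median or of vehicle wells; lower values mean less growth of the strain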
Settings: S. cerevisiae deletion strains, growth OD
[1] = locus YAL013W, strain DEP1, active compounds read low
[2] = locus YBR229C, strain ROT2, active compounds read low
[3] = locus YCL061C, strain MRC1, active compounds read low
[4] = locus YDL101C, strain DUN1, active compounds read low
[5] = locus YDR150W, strain NUM1, active compounds read low
[6] = locus YEL061C, strain CIN8, active compounds read low
[7] = locus YGR078C, strain PAC10, active compounds read low
[8] = locus YHR030C, strain SLT2, active compounds read low
[9] = locus YHR087W, strain rtc3, active compounds read low
[10] = locus YJR043C, strain POL32, active compounds read low
[11] = locus YJR075W, strain HOC1, active compounds read low
[12] = locus YLR039C, strain RIC1, active compounds read low
[13] = locus YLR058C, strain SHM2 (second series), active compounds read low
[14] = locus YLR085C, strain ARP6, active compounds read low
[15] = locus YLR262C, strain YPT6, active compounds read low
[16] = locus YML094W, strain GIM5, active compounds read low
[17] = locus YMR219W, strain ESC1, active compounds read low
[18] = locus YMR263W, strain SAP30, active compounds read low
[19] = locus YNL153C, strain GIM3, active compounds read low
[20] = locus YNL298W, strain CLA4 (second series), active compounds read low
[21] = locus YNL322C, strain KRE1, active compounds read low
[22] = locus YNR030W, strain Alg12, active compounds read low
[23] = locus YPL055C, strain LGE1, active compounds read low
[24] = locus YPL241C, strain CIN2, active compounds read low
[25] = locus YPR135W, strain CTF4, active compounds read low

Measured: normalized growth

OC1(C(F)(F)F)CC(c2ccc3ccccc3c2)=NN1 (centres undefined)
active: [1] 0.205 | locus YAR019C, strain CDC15, active compounds read low 0.155 | locus YBL105C, strain PKC1, active compounds read low 0.336 | locus YBR135W, strain CKS1, active compounds read low 0.263 | locus YBR136W, strain MEC1, active compounds read low 0.339 | locus YBR160W, strain CDC28, active compounds read low 0.367 | [2] 0.223 | [3] 0.19 | locus YDL017W, strain CDC7, active compounds read low 0.373 | locus YDL028C, strain MPS1, active compounds read low 0.402 | [4] 0.215 and 0.164 | locus YDL108W, strain KIN28, active compounds read low 0.392 | locus YDL132W, strain cdc53, active compounds read low 0.234 | locus YDL214C, strain PRR2, active compounds read low 0.224 | locus YDR052C, strain DBF4, active compounds read low 0.302 | locus YDR054C, strain cdc34, active compounds read low 0.233 | [5] 0.397 | locus YDR226W, strain ADK1, active compounds read low 0.278 | locus YDR477W, strain SNF1, active compounds read low 0.146 | [6] 0.146 | locus YER123W, strain YCK3, active compounds read low 0.181 | locus YER133W, strain GLC7, active compounds read low 0.135 | locus YFL009W, strain cdc4, active compounds read low 0.17 | locus YFL029C, strain CAK1, active compounds read low 0.16 | locus YFR003C, strain YPI1, active compounds read low 0.405 | locus YFR019W, strain FAB1, active compounds read low 0.376 | locus YFR028C, strain CDC14, active compounds read low 0.226 | locus YGR040W, strain KSS1, active compounds read low 0.135 | locus YGR052W, strain FMP48, active compounds read low 0.15 | [7] 0.213 | locus YGR092W, strain DBF2, active compounds read low 0.198 | [8] 0.0763 and 0.104 | locus YHR079C, strain IRE1, active compounds read low 0.125 | locus YHR082C, strain KSP1, active compounds read low 0.141 | [9] 0.442 | locus YHR205W, strain SCH9, active compounds read low 0.138 | locus YIL147C, strain SLN1, active compounds read low 0.322 | locus YJL095W, strain BCK1, active compounds read low 0.115 | locus YJL128C, strain PBS2, active compounds read low 0.386 | locus YJL157C, strain FAR1, active compounds read low 0.301 | locus YJR016C, strain ILV3, active compounds read low 0.162 | [10] 0.245 | locus YJR066W, strain TOR1 (second series), active compounds read low 0.192 | locus YJR066W, strain TOR1, active compounds read low 0.125 | [11] 0.298 | locus YKL048C, strain ELM1, active compounds read low 0.285 | locus YKL067W, strain YNK1, active compounds read low 0.279 | locus YKL101W, strain HSL1, active compounds read low 0.251 | locus YKL190W, strain CNB1, active compounds read low 0.0734 | locus YKL193C, strain SDS22, active compounds read low 0.161 | locus YKL203C, strain TOR2, active compounds read low 0.13 | [12] 0.13 | [13] 0.274 | [14] 0.0695 | locus YLR113W, strain HOG1, active compounds read low 0.15 | locus YLR133W, strain CKI1, active compounds read low 0.27 | [15] 0.12 | locus YLR403W, strain SFP1, active compounds read low 0.0326 | locus YML070W, strain DAK1, active compounds read low 0.211 | [16] 0.192 | locus YMR001C, strain CDC5, active compounds read low 0.151 | locus YMR205C, strain PFK2 (second series), active compounds read low 0.218 | [17] 0.258 | [18] 0.298 | locus YMR277W, strain FCP1, active compounds read low 0.172 | locus YMR307W, strain GAS1, active compounds read low 0.13 | locus YNL006W, strain LST8, active compounds read low 0.2 | locus YNL020C, strain ARK1, active compounds read low 0.257 | [19] 0.239 | locus YNL161W, strain CBK1, active compounds read low 0.211 | locus YNL183C, strain NPR1, active compounds read low 0.115 | locus YNL207W, strain RIO2, active compounds read low 0.195 | locus YNL222W, strain SSU72, active compounds read low 0.225 | [20] 0.0831 | locus YNL307C, strain MCK1 (second series), active compounds read low 0.228 | [21] 0.571 | [22] 0.108 | locus YOL006C, strain TOP1, active compounds read low 0.1 | locus YOL078W, strain AVO1, active compounds read low 0.186 | locus YOL136C, strain PFK27, active compounds read low 0.211 | locus YOR061W, strain CKA2, active compounds read low 0.43 | locus YOR119C, strain RIO1, active compounds read low 0.129 | locus YOR231W, strain MKK1, active compounds read low 0.132 | locus YOR329C, strain SCD5, active compounds read low 0.203 | locus YPL031C, strain PHO85, active compounds read low 0.126 | [23] 0.157 | locus YPL153C, strain RAD53, active compounds read low 0.115 | locus YPL204W, strain HRR25, active compounds read low 0.13 | locus YPL209C, strain IPL1, active compounds read low 0.232 | [24] 0.108 | locus YPL256C, strain CLN2, active compounds read low 0.147 | locus YPR025C, strain CCL1, active compounds read low 0.248 | locus YPR106W, strain ISR1, active compounds read low 0.586 | locus YPR111W, strain DBF20, active compounds read low 0.715 | [25] 0.163 | strain NNK1, active compounds read low 0.492 | strain TSCII, active compounds read low 0.18

OC1(C(F)(F)F)CC(c2ccccc2)=NN1 (centres undefined)
active: [15] 0.809
inactive: [1] 0.974 | [2] 0.968 | [3] 0.978 | [4] 0.987 | locus YDL134C, strain PPH21, active compounds read low 0.984 | [5] 0.949 | [6] 1 | [7] 0.972 | [8] 1.08 | [9] 0.967 | locus YJL187C, strain SWE1, active compounds read low 1 | [10] 0.991 | [11] 0.915 | [12] 0.843 | [13] 0.961 | [14] 1.03 | [16] 1 | [17] 0.976 | [18] 0.976 | [19] 0.981 | [20] 0.989 | [21] 0.953 | [22] 1 | [23] 0.981 | [24] 1.02 | [25] 0.92
